Experimental data reported in PubChem BioAssay AID743331 (Broad Institute, 2014).
Active and inactive are the calls of the source.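 Rule for the calls: active = falling cell viability signal whose fitted half-effect concentration is at most twice the highest valid tested dose; inconclusive = flat curve with 30 to 70 percent loss, or poor fit; inactive = the rest.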

Experiment: HepG2 cell cytotoxicity, dose response, cytotoxicity control, plate reader, dry powder, set 8 (AID 743331)
Details: HepG2 viability, CellTiter-Glo ATP luminescence, 72 h; series mostly up to 15 µM

Compound	outcome
Cc1cnc(NC(=O)c2cc(S(=O)(=O)N(C)C)ccc2C2CCCC2)s1	inactive
CCN(CC)c1ccc(S(=O)(=O)N(C)C)cc1C(=O)Nc1ncc(C)s1	inactive
Cc1ccc(NC(=O)c2cc(S(=O)(=O)N(C)C)ccc2N2CCCC2)cc1	inactive
CN(C)S(=O)(=O)c1ccc(N2CCCC2)c(C(=O)Nc2nccs2)c1	inactive
COc1cccc2sc(NC(=O)c3cc(S(=O)(=O)N(C)C)ccc3N3CCCC3)nc12	inactive
COc1ccc2nc(NC(=O)c3cc(S(=O)(=O)N(C)C)ccc3N3CCCC3)sc2c1	inactive
Cc1cnc(NC(=O)c2cc(S(=O)(=O)N3CCCC3)ccc2N2CCCC2)s1	inactive
CN(C)CCCN(Cc1cc2ccccc2[nH]c1=O)C(=O)Nc1ccccc1	inactive
Cc1cnc(NC(=O)c2cc(S(=O)(=O)N3CCCCC3)ccc2N2CCCC2)s1	inactive
Cc1cnc(NC(=O)c2cc(S(=O)(=O)N3CCOCC3)ccc2N2CCCC2)s1	inactive
Cc1cnc(NC(=O)c2cc(S(=O)(=O)N(C)C)ccc2N2CCC2)s1	inactive
CN(C)CCCN(Cc1cc2ccccc2[nH]c1=O)C(=O)NCc1ccccc1	inactive
Cc1cnc(NC(=O)c2cc(S(=O)(=O)N(C)C)ccc2N(C)C)s1	inactive
CN(C)S(=O)(=O)c1ccc(N2CCCC2)c(C(=O)Nc2cccc(F)c2)c1	inactive
CN(C)S(=O)(=O)c1ccc(N2CCCC2)c(C(=O)Nc2nc3ccccc3s2)c1	inactive
CN(C)S(=O)(=O)c1ccc(N2CCCC2)c(C(=O)Nc2ccccc2)c1	inactive
Cc1cnc(NC(=O)c2cc(S(=O)(=O)N(C)C)ccc2N2CCCC2)s1	inactive
Cc1csc(NC(=O)c2cc(S(=O)(=O)N(C)C)ccc2N2CCCC2)n1	inactive
COc1ccc2sc(NC(=O)c3cc(S(=O)(=O)N(C)C)ccc3N3CCCC3)nc2c1	inactive
